Conditions in all cases: mRNA level, 48 h; actives raise or lower the signal
Read-out in assay [1]: Cytochrome P450 (CYP2B6), CYP2B6 (gene 1555)
The assay is described as follows: LTEA_HepaRG_CYP2B6: Life Technologies and Expression Analysis (LTEA) Assay for Cytochrome P450 (CYP2B6) using HepaRG (AID 2283481). An outline of the steps:
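CYP2B6 transcript level quantified by qRT-PCR against three housekeeping genes, fitted bidirectionally relative to DMSO. HepaRG cultures received chemicals for 48 h, 8-point half-log series from 100 uM in 0.5% DMSO, duplicate wells, serum-free induction medium.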

Read-out in assay [2]: Cytochrome P450 2C19 (Homo sapiens) (UniProt P33261)
Put plainly: LTEA_HepaRG_CYP2C19: Life Technologies and Expression Analysis (LTEA) Assay for CYP2C19 using HepaRG (AID 2283482). An outline of the steps: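 CYP2C19 transcript levels by qRT-PCR, normalized to three housekeeping genes, in HepaRG cells after 48 h chemical exposure. Eight-point half-log series topping at 100 uM, 0.5% DMSO vehicle. Increases and decreases both fitted against DMSO.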

Read-out in a further assay: CYP2C8 (gene 1558)
The assay is described as follows: LTEA_HepaRG_CYP2C8: Life Technologies and Expression Analysis (LTEA) Assay for CYP2C8 using HepaRG (AID 2283483). An outline of the steps: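 Differentiated human HepaRG cells were exposed for 48 h in serum-free induction medium to eight half-log concentrations up to 100 uM in 0.5% DMSO, in duplicate. CYP2C8 mRNA was measured by TaqMan qRT-PCR, normalized to ACTB, GAPDH and POLR2A, and fitted bidirectionally against DMSO.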

Read-out in a further assay: CYP4A11 (gene 1579)
Put plainly: LTEA_HepaRG_CYP4A11: Life Technologies and Expression Analysis (LTEA) Assay for CYP4A11 using HepaRG (AID 2283486). The method, boiled down:
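Readout is CYP4A11 transcript level by qRT-PCR, normalized to three housekeeping genes and fitted bidirectionally against 0.5% DMSO. Human HepaRG cells were treated 48 h, in duplicate, with an 8-point half-log series topping at 100 uM.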

Read-out in assay [3]: DNA damage-inducible transcript 3 (DDIT3), DDIT3 (gene 1649)
The assay is described as follows: LTEA_HepaRG_DDIT3: Life Technologies and Expression Analysis (LTEA) Assay for DNA damage-inducible transcript 3 (DDIT3) using HepaRG (AID 2283488). An outline of the steps:
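HepaRG cells, 48 h after plating, exposed 48 h in serum-free induction medium to 8 half-log concentrations up to 100 uM in 0.5% DMSO, in duplicate. DDIT3 mRNA measured by TaqMan qRT-PCR, normalized to ACTB, GAPDH and POLR2A. Fitted bidirectionally against DMSO.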

Read-out in assay [4]: Pro-epidermal growth factor (Homo sapiens) (UniProt P01133)
The assay is described as follows: LTEA_HepaRG_EGF: Life Technologies and Expression Analysis (LTEA) Assay for Epidermal growth factor (EGF) using HepaRG (AID 2283489). The method, boiled down: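 EGF transcript measured by Fluidigm TaqMan qRT-PCR with three housekeeping genes for normalization, 48 h after dosing HepaRG cultures in duplicate (top 100 uM, half-log steps, 0.5% DMSO vehicle). Gain or loss relative to DMSO fitted.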

Read-out in assay [5]: Early growth response protein 1 (EGR1) transcription factor, EGR1 (gene 1958)
Put plainly: LTEA_HepaRG_EGR1: Life Technologies and Expression Analysis (LTEA) Assay for Early growth response protein 1 (EGR1) transcription factor using HepaRG (AID 2283490). The method, boiled down:
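Differentiated human HepaRG cells in serum-free induction medium were exposed in duplicate for 48 h to eight concentrations (top 100 uM, half-log steps) in 0.5% DMSO. EGR1 mRNA was quantified by qRT-PCR, normalized to ACTB, GAPDH and POLR2A, and fitted bidirectionally versus DMSO.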

Read-out in assay [6]: Ezrin (EZR), EZR (gene 7430)
Put plainly: LTEA_HepaRG_EZR: Life Technologies and Expression Analysis (LTEA) Assay for Ezrin (EZR) using HepaRG (AID 2283491). The method, boiled down: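 Differentiated human HepaRG cells, 48 h after plating, were exposed in serum-free induction medium for 48 hours to eight half-log concentrations up to 100 uM in 0.5% DMSO. EZR mRNA was measured by TaqMan qRT-PCR, normalized to ACTB, GAPDH and POLR2A, and fitted bidirectionally against DMSO.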

Read-out in assay [7]: Cytochrome P450 3A7 (Homo sapiens) (UniProt P24462)
The assay is described as follows: LTEA_HepaRG_CYP3A7: Life Technologies and Expression Analysis (LTEA) Assay for CYP3A7 using HepaRG (AID 2283492). An outline of the steps:
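CYP3A7 transcript measured by qRT-PCR (ACTB, GAPDH, POLR2A normalization) after 48 h chemical exposure of HepaRG cells in duplicate. Eight half-log concentrations, maximum 100 uM, 0.5% DMSO vehicle; bidirectional curve fitting against DMSO baseline.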

Read-out in another assay: CYP3A5 (gene 1577)
The assay is described as follows: LTEA_HepaRG_CYP3A5: Life Technologies and Expression Analysis (LTEA) Assay for CYP3A5 using HepaRG (AID 2283493). The method, boiled down: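 HepaRG cells, plated 48 h then in serum-free induction medium, dosed in duplicate for 48 h with eight half-log concentrations up to 100 uM in 0.5% DMSO. Gene mRNA by Fluidigm TaqMan qRT-PCR, normalized to ACTB, GAPDH, POLR2A.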

Read-out in assay [8]: Fatty Acid-Binding Protein 1 (FABP1), FABP1 (gene 2168)
Put plainly: LTEA_HepaRG_FABP1: Life Technologies and Expression Analysis (LTEA) Assay for Fatty Acid-Binding Protein 1 (FABP1) using HepaRG (AID 2283494). An outline of the steps:
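Differentiated human HepaRG cells were exposed in duplicate for 48 h in serum-free induction medium to 8-point half-log concentration series topping at 100 uM in 0.5% DMSO. FABP1 mRNA measured by TaqMan qRT-PCR, normalized to ACTB/GAPDH/POLR2A; bidirectional fit versus DMSO.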

Read-out in assay [9]: Cytochrome P450 4A22 (Homo sapiens) (UniProt Q5TCH4)
The assay is described as follows: LTEA_HepaRG_CYP4A22: Life Technologies and Expression Analysis (LTEA) Assay for Cytochrome P450 4A22 (CYP4A22) using HepaRG (AID 2283495). The method, boiled down: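 Gene expression measured by qRT-PCR against three housekeeping genes (ACTB, GAPDH, POLR2A), with gain or loss fitted relative to 0.5% DMSO vehicle. HepaRG cultures received 48 h chemical treatment, top concentration 100 uM, half-log steps, duplicate wells.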

Read-out in assay [10]: Cytochrome P450 7A1 (Homo sapiens) (UniProt P22680)
Put plainly: LTEA_HepaRG_CYP7A1: Life Technologies and Expression Analysis (LTEA) Assay for Cytochrome P450 7A1 (CYP7A1) using HepaRG (AID 2283496). The method, boiled down:
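HepaRG cells plated 48 h, then switched to serum-free induction medium and exposed in duplicate for 48 h to 8-point half-log series from 100 uM in 0.5% DMSO. CYP7A1 mRNA by qRT-PCR (TaqMan), normalized to ACTB/GAPDH/POLR2A; bidirectional fit versus DMSO.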

Read-out in assay [11]: Glutathione S-Transferase (GSTA2), GSTA2 (gene 2939)
Put plainly: LTEA_HepaRG_GSTA2: Life Technologies and Expression Analysis (LTEA) Assay for Glutathione S-Transferase (GSTA2) using HepaRG (AID 2283497). An outline of the steps:
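Human HepaRG cells, plated 48 h, then exposed in serum-free induction medium for 48 h to eight half-log concentrations up to 100 uM in 0.5% DMSO, duplicate. GSTA2 mRNA by qRT-PCR, normalized to ACTB/GAPDH/POLR2A; bidirectional fit versus DMSO.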

Read-out in assay [12]: Glutamate-cysteine ligase catalytic (GCLC), GCLC (gene 2729)
Put plainly: LTEA_HepaRG_GCLC: Life Technologies and Expression Analysis (LTEA) Assay for Glutamate-cysteine ligase catalytic (GCLC) using HepaRG (AID 2283498). An outline of the steps: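 Differentiated human HepaRG cells, plated 48 h then switched to serum-free induction medium, were exposed in duplicate for 48 h to 8 half-log concentrations topping at 100 uM in 0.5% DMSO. GCLC mRNA was quantified by qRT-PCR against ACTB, GAPDH and POLR2A.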

Read-out in assay [13]: growth arrest and DNA damage 45 (GADD45G), GADD45G (gene 10912)
The assay is described as follows: LTEA_HepaRG_GADD45G: Life Technologies and Expression Analysis (LTEA) Assay for growth arrest and DNA damage 45 (GADD45G) using HepaRG (AID 2283499). The method, boiled down: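 GADD45G transcript level by qRT-PCR (housekeeping-normalized: ACTB, GAPDH, POLR2A) after 48 h chemical treatment of a single HepaRG lot in serum-free induction medium; eight-point half-log series up to 100 uM in 0.5% DMSO, duplicates, up- or down-regulation scored.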

Read-out in assay [14]: Glutamate-cysteine ligase regulatory (GCLM), GCLM (gene 2730)
The assay is described as follows: LTEA_HepaRG_GCLM: Life Technologies and Expression Analysis (LTEA) Assay for Glutamate-cysteine ligase regulatory (GCLM) using HepaRG (AID 2283500). An outline of the steps: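 Differentiated HepaRG cells exposed 48 h in serum-free induction medium to eight half-log concentrations up to 100 uM (0.5% DMSO). GCLM mRNA by TaqMan qRT-PCR, normalized to ACTB, GAPDH and POLR2A; bidirectional fit versus DMSO.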

Read-out in assay [15]: Cytochrome P450 3A4 (Homo sapiens) (UniProt P08684)
Put plainly: LTEA_HepaRG_CYP3A4: Life Technologies and Expression Analysis (LTEA) Assay for CYP3A4 using HepaRG (AID 2283487). An outline of the steps:
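Differentiated HepaRG cells in serum-free induction medium exposed in duplicate for 48 h to 8 half-log concentrations up to 100 uM in 0.5% DMSO. CYP3A4 mRNA measured by qRT-PCR normalized to ACTB, GAPDH and POLR2A; bidirectional fit versus DMSO.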

This is an account of results in PubChem BioAssay (EPA / NIEHS).

The source made the active and inactive calls. The calls were made as follows: active = hit-call score of the fitted dose curve at least 0.9, where 1 is the maximum; inactive = score below 0.9.

Sequence of Cytochrome P450 2C19 (Homo sapiens) (P33261 whole entry, looked up): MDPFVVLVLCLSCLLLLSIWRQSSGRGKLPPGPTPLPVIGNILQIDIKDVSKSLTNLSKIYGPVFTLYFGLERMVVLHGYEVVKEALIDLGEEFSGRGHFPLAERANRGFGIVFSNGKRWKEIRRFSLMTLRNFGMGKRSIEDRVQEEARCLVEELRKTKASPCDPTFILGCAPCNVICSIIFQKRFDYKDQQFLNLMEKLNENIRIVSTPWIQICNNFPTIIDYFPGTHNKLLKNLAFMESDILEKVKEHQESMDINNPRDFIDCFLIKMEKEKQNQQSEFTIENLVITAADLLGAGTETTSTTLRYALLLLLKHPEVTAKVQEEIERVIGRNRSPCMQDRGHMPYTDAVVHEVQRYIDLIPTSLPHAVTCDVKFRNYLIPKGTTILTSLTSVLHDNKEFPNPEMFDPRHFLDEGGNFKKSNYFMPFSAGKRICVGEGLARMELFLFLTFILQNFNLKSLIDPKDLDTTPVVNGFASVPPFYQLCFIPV
Sequence of Cytochrome P450 3A7 (Homo sapiens) (P24462 whole entry, looked up): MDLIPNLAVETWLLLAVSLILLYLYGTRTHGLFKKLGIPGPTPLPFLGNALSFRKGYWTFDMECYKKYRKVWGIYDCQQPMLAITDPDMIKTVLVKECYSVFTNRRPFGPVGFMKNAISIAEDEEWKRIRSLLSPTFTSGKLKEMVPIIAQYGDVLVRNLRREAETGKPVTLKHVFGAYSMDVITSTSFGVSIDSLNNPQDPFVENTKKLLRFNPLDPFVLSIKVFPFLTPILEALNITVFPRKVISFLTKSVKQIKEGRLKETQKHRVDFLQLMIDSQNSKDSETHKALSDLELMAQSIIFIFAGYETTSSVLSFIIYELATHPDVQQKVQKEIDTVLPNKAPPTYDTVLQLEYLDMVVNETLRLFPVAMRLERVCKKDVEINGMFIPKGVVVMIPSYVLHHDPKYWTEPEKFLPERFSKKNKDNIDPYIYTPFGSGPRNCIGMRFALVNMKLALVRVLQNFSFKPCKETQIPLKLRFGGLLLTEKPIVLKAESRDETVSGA
Sequence of Cytochrome P450 3A4 (Homo sapiens) (P08684 whole entry, looked up): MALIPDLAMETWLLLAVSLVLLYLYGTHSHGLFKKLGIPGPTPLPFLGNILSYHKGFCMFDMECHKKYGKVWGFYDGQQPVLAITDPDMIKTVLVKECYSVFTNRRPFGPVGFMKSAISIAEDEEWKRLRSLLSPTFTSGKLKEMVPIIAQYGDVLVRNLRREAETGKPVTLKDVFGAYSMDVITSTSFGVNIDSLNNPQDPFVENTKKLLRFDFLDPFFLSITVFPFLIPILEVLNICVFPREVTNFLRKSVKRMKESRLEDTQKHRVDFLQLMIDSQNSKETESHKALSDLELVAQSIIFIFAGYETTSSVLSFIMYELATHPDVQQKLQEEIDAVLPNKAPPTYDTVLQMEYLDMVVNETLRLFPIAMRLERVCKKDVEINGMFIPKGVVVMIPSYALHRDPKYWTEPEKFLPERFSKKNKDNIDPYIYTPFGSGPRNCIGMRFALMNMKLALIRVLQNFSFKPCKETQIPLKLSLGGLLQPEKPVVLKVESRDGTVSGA

For `CCc1ccc(O)c(C(C)(C)C)c1`, the compound was classed as inactive (in assay [1]; in assay [2]; with CYP2C8 (gene 1558); with CYP4A11 (gene 1579); in assay [3]; in assay [4]). The call (in [5]; in assay [6]; in assay [7]; with CYP3A5 (gene 1577); in assay [8]; in [9]) was inactive. In addition, the compound was classed as inactive in assay [10], in assay [11], in assay [12], in assay [13] and in assay [14].

As for `Cn1c(=O)c2[nH]cnc2n(C)c1=O`, the outcome (in [1]; in assay [2]; in the assay with CYP2C8 (gene 1558); in assay [3]; in assay [4]; in [5]) was inactive. Besides, the call (in [6]; in [7]; with CYP3A5 (gene 1577); in [9]; in assay [10]; in assay [11]) was inactive. The outcome in assay [12], in [13] and in assay [14] was inactive.

As for `CC(C)C(=O)Nc1ccc([N+](=O)[O-])c(C(F)(F)F)c1`, the AC50 (in general, the midpoint of the concentration-response curve, whichever way the signal moves) in [1] was 63.2 µM (active); in assay [2] it was 77.3 µM (active); in the assay with CYP2C8 (gene 1558), 15.8 µM (active); in assay [3], 87.5 µM (active); in assay [4] it was 50 µM (active); in [8] it was 37.9 µM (active). Besides, the AC50 in assay [9] is 41.7 µM (active); in assay [10] it was 67.6 µM (active); in [11], 65.8 µM (active); in [13], 85.6 µM (active); in [14], 50 µM (active). Moreover, the outcome (in assay [6]; in the assay with CYP3A5 (gene 1577); in assay [12]) was inactive.

Regarding `O=C(O)[C@H](O)[C@@H](O)C(=O)O`, the call in [3], in assay [4], in assay [6], in assay [8], in [11] and in assay [12] was inactive. Moreover, the compound was classed as inactive in assay [13] and in [14].

Regarding `OC[C@H]1O[C@@H]2O[C@H]3[C@H](O)[C@@H](O)[C@@H](O[C@H]4[C@H](O)[C@@H](O)[C@@H](O[C@H]5[C@H](O)[C@@H](O)[C@@H](O[C@H]6[C@H](O)[C@@H](O)[C@@H](O[C@H]7[C@H](O)[C@@H](O)[C@@H](O[C@H]1[C@H](O)[C@H]2O)O[C@@H]7CO)O[C@@H]6CO)O[C@@H]5CO)O[C@@H]4CO)O[C@@H]3CO`, the outcome (in [1]; in [2]; in the assay with CYP2C8 (gene 1558); in assay [3]; in [4]; in assay [6]) was inactive. In addition, the outcome (in [7]; in the assay with CYP3A5 (gene 1577); in [8]; in assay [9]; in assay [10]; in assay [11]) was inactive. For the same compound, the compound was called inactive in [12], in assay [13] and in assay [14].

For the compound `CCCCCCCCCCCCCCCCOS(=O)(=O)O`, the outcome (in [1]; with CYP2C8 (gene 1558); in assay [15]; in [3]; in assay [4]; in assay [5]) was inactive. The compound was called inactive (in assay [6]; in assay [7]; with CYP3A5 (gene 1577); in assay [8]; in assay [9]; in [12]). Further, the outcome in [13] and in assay [14] was inactive. For the same compound, the values for the AC50 in assay [2], in [10] and in assay [11] were 43.1 µM (active), 45.2 µM (active) and 43.5 µM (active), respectively.
